In the library only some 1.8% were active in any assay of this set; here they are far more common.
RPL19A-GFP yeast = RPL19A-GFP expression modulators in yeast, primary screen, cell-based, S. cerevisiae, multiplex flow cytometry, MLPCN; percent response vs DMSO, % at 10 µM; 330,000 tested, 0.3% active; AID 2025, 2009; S. cerevisiae RPL19A-GFP strain, 3 h; hits give low values;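 active = percent response vs DMSO below 50%; inconclusive = fewer than 70 events counted for the yeast strain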;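 also: median channel GFP fluorescence of the barcoded RPL19A-GFP strain; lower means less RPL19A-GFP as with rapamycin TOR inhibition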
Myeloid diff MLP = induction of myeloid progenitor differentiation, primary screen, cell-based, flow cytometry, MLPCN library; ER-HoxA9 myeloid progenitors, lysozyme-GFP differentiation; calls only at 10 µM; 360,000 tested, 1% active; AID 624256, 2012;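 active = normalized GFP-positive differentiation at or above the plate's own cutoff, the solvent-only control mean plus 3 SD; inconclusive = no clear call, values can overlap the other calls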;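 also: cells exposed to compound for four days before flow analysis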
AGP1-GFP MLPCN = modulators of AGP1-GFP expression in yeast TOR pathway, primary screen, cell-based, multiplex flow cytometry, S. cerevisiae, MLPCN library; 3 h; GFP as percent of DMSO wells; GFP response vs DMSO, % at 10 µM; 320,000 tested, 0.02% active;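 active = GFP response relative to DMSO above a set limit, near screen average plus 3 SD, cut at about 150% in these data; inconclusive = fewer than 70 cells counted for the yeast strain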;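 also: median GFP channel fluorescence of the gated AGP1 strain per well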
MEP2-GFP yeast = modulators of MEP2-GFP levels in yeast, primary screen, S. cerevisiae, multiplex flow cytometry, MLPCN library; S. cerevisiae MEP2-GFP strain, 3 h; 100% = DMSO control level; GFP response vs DMSO, % at 10 µM; 330,000 tested, 0.51% active; AID 2016, 2009;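 active = GFP response versus DMSO above a set limit, roughly screen mean plus 3 SD, cut at about 180% in these data; inconclusive = fewer than 70 cells counted for a yeast strain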;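 also: median GFP fluorescence of the barcode-gated MEP2-GFP cells per well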
CIT2-GFP yeast = modulators of CIT2-GFP expression in yeast, primary screen, S. cerevisiae, GFP fusion, multiplex flow cytometry, MLPCN library; 320,000 tested, 0.065% active; S. cerevisiae CIT2-GFP strain, 3 h; 100 means same as DMSO wells; GFP response vs DMSO, % at 10 µM;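 active = GFP response relative to DMSO above a set limit, near the screen mean plus 3 SD, cut at about 150% in these data; inconclusive = Fewer than 70 cells measured for a yeast strain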;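 also: ratio of well median GFP fluorescence to mean of DMSO wells on the plate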
LAP4 TOR yeast = modulators of LAP4-GFP expression in yeast, primary screen, S. cerevisiae, multiplex flow cytometry, MLPCN library. 3 h; median GFP as percent of DMSO wells. GFP response vs DMSO, % at 10 µM. 320,000 tested, 0.34% active. AID 2023, 2009;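 active = GFP response vs DMSO above a set limit, about the screen mean plus 3 SD, cut at about 150% in these data; inconclusive = under 70 cell events counted for the yeast strain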
Myeloid diff = inducers of myeloid progenitor differentiation, confirmation, cell-based, GFP/Mac1 flow cytometry, cherry pick 01; shares compounds with Myeloid diff MLP; ER-HoxA9 myeloid progenitors, GFP/Mac1 double-positive flow; calls only; 2,300 tested, 2% active; AID 651706, 2012;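 active = share of green or green-and-red cells above 9 and 9% in run 1 or 4 and 3% in run 2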
GFP autofluor = counter-screen for myeloid differentiation promoters: compound fluorescence. shares compounds with Myeloid diff MLP. ER-HoxA9 myeloid progenitors, no estrogen, GFP autofluorescence flow cytometry; vehicle wells 0%, positive control 100%. fluorescence response, % (no concentration beside the values). 2,300 tested, 7.4% active. AID 651707;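 active = over 5% cells positive for green fluorescent reporter, or over 2% positive for both it and APC stain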
Of the large screens only hits and unclear results are named; the others gave an inactive call (follow-up assays come after a bar, where shown).

O=C(OCC(=O)c1c[nH]c2ccccc12)c1cccc(S(=O)(=O)N2CCCCCC2)c1	none | Myeloid diff inactive | GFP autofluor inactive
CCCc1cc(=O)[nH]c(SCC(=O)Nc2ccccc2C#N)n1	none | Myeloid diff inactive | GFP autofluor inactive
COc1cccc(-c2csc(NC(=O)Oc3ccccc3)n2)c1	none | Myeloid diff inactive | GFP autofluor inactive
COc1ccc(NC(=O)C2CCC(=O)N2)cc1 (stereo unspecified)	none (no result: RPL19A-GFP yeast) | Myeloid diff inactive | GFP autofluor inactive
Cc1ccc(S(=O)(=O)CCSc2n[nH]c(=O)n2-c2ccccc2)cc1	none | Myeloid diff inactive | GFP autofluor inactive
O=c1c2c(nc3nc(CCc4ccccc4)[nH]n13)CCC2	Myeloid diff MLP active | Myeloid diff inactive | GFP autofluor inactive
COc1ccccc1N1CCN(C(=O)CSc2nnc(NC(=O)C3CC3)s2)CC1	none
CCCCOC(=O)C(C#N)c1nc2ccccc2nc1N1CCN(Cc2ccc3c(c2)OCO3)CC1 (stereo unspecified)	Myeloid diff MLP active (no result: AGP1-GFP MLPCN) | Myeloid diff inactive | GFP autofluor inactive
CCN(CC)S(=O)(=O)c1ccc(N2CCCC2)c(C(=O)Nc2ccc(OC)c(Cl)c2)c1	none
COC(=O)c1ccccc1NC(=O)c1nc2nc(C)cc(C)n2n1	none | Myeloid diff inactive | GFP autofluor inactive
Cc1sc(NC(=O)c2ccccc2)c(C(c2ccccn2)N2CCN(CCO)CC2)c1C (stereo unspecified)	none | Myeloid diff inactive | GFP autofluor inactive
CCCOc1ccc(Cc2nn3c(=O)/c(=C/c4ccco4)sc3nc2=O)cc1	none | Myeloid diff inactive | GFP autofluor inactive
CCCCCn1nc(-c2ccccc2)c2nc3ccccc3nc21	Myeloid diff MLP active | Myeloid diff inactive | GFP autofluor 82
Cc1ccc(S(=O)(=O)N2CCCCC2)cc1NC(=O)CSc1ncnc2ccccc12	none
O=C1CCN(Cc2ccccc2)S(=O)(=O)c2ccccc21	none
O=[N+]([O-])c1cccc(-c2ccc(C(=S)N3CCOCC3)o2)c1	none
COCCN(C(=O)COC(=O)CCc1nc2ccccc2s1)c1c(N)n(Cc2ccccc2)c(=O)[nH]c1=O	none
Cc1ccc(NC(=S)Nc2cccc3cnccc23)cc1C	none | Myeloid diff inactive | GFP autofluor inactive
Cc1ccccc1C(=O)N/N=C/c1ccc([N+](=O)[O-])s1	none
Cc1ccc(CNC(=O)c2cc(-c3ccccc3)n(Cc3cc(C)no3)n2)cc1	none
Cc1ccc(CSc2nc3c(c(=O)[nH]2)C(c2ccncc2)C2=C(CCCC2=O)N3)cc1 (stereo unspecified)	none
COc1ccc(N2CCN(c3nc4c(c(=O)n(C)c(=O)n4C)n3Cc3ccccc3)CC2)cc1	none
O=C(CCCn1c(=S)[nH]c2cc3c(cc2c1=O)OCO3)N1CCN(c2ncccn2)CC1	none | Myeloid diff inactive | GFP autofluor inactive
CCCCC(=O)Nc1cccc(-c2nc3ncccc3o2)c1C	none
Nc1ccc(S(=O)(=O)Nc2nccc(/C=C/c3cccc(Br)c3)n2)cc1	Myeloid diff MLP active | Myeloid diff inactive | GFP autofluor inactive
CC1CN(C(=O)CN2C(=O)NC3(CCCCCCC3)C2=O)CC(C)O1 (stereo unspecified)	Myeloid diff MLP active | Myeloid diff inactive | GFP autofluor inactive
COc1ccc(Nc2nnc(SCC3CCCO3)s2)cc1 (stereo unspecified)	none
Cc1cc(C(C)C)n2c(nc3ccccc32)c1C#N	none (no result: Myeloid diff MLP)
COc1ccc(Br)c(-c2nc(CS(=O)(=O)c3ccc(F)cc3)no2)c1	none | Myeloid diff inactive | GFP autofluor inactive
CC1(C)C=Cc2c(ccc(-c3coc4cc(O)ccc4c3=O)c2O)O1	none (no result: Myeloid diff MLP)
CCC(Sc1ccc2nnc(-c3cccnc3)n2n1)C(=O)OC (stereo unspecified)	none
O=C(Cn1c(CO)nc2ccccc21)NCc1ccc2c(c1)OCO2	none
O=C(Nc1nccs1)C1CCCN(S(=O)(=O)c2cccc3cccnc23)C1 (stereo unspecified)	none | Myeloid diff inactive | GFP autofluor inactive
CCOC(=O)c1cnc2c(-c3ccccc3)c(C)nn2c1N	none
O=C(CCc1nc2ccccc2[nH]c1=O)OCC(=O)N1CCc2ccccc21	none | Myeloid diff inactive | GFP autofluor inactive
CC1CCCN(CCCNC(=O)c2ccc3c(c2)N(Cc2cccc(Cl)c2)C(=O)c2ccccc2S3=O)C1 (stereo unspecified)	none (no result: RPL19A-GFP yeast, AGP1-GFP MLPCN, MEP2-GFP yeast, CIT2-GFP yeast, LAP4 TOR yeast) | Myeloid diff inactive | GFP autofluor inactive
c1ccc(C2=Nn3c(nnc3-c3ccccn3)SC2)cc1	none (no result: CIT2-GFP yeast) | Myeloid diff inactive | GFP autofluor inactive
O=C(NCC1CCCO1)C(c1ccc(F)cc1)N(C(=O)Cn1nnc(-c2ccc(F)cc2)n1)c1cccc(O)c1 (stereo unspecified)	none | Myeloid diff inactive | GFP autofluor inactive
O=C1C(c2ccc(F)cc2)N(Cc2ccc3c(c2)OCO3)C(=O)CN1C1CCCC1 (stereo unspecified)	none
Nc1nnc(-c2ccc(Cl)cc2Cl)s1	none
O=c1oc2c3c(nn2c2ccccc12)CCCC3	none
COc1ccccc1C1(CCNS(=O)(=O)c2ccc(C)cc2)CCOC(C(C)C)C1 (stereo unspecified)	Myeloid diff MLP active | Myeloid diff inactive | GFP autofluor inactive
COc1ccc(S(=O)(=O)n2ccc(C(C)Oc3ccc(-c4ccccc4)c(F)c3)n2)cc1 (stereo unspecified)	none
Cc1ccc(NS(=O)(=O)c2ccc3c(c2)C(=O)c2ccccc2C3=O)c(C)c1	none
Cc1cccc(NS(=O)(=O)c2cccc(C(=O)N3CC(C)OC(C)C3)c2)c1 (stereo unspecified)	none
CC(C)CN(C(=O)COC(=O)CCc1c[nH]c2ccccc12)C1CCS(=O)(=O)C1 (stereo unspecified)	none
CN(C)c1ccc(/C=C2\Oc3ccc(C#Cc4cccc(N)c4)cc3C2=O)cc1	none (no result: RPL19A-GFP yeast, AGP1-GFP MLPCN, MEP2-GFP yeast, CIT2-GFP yeast, LAP4 TOR yeast) | Myeloid diff inactive | GFP autofluor 98
